The record followed here is PubChem BioAssay AID720697 (Broad Institute, 2013).

Results with a measured potency or affinity are listed apart. Inconclusive results are not listed. A number with no mark means an inactive call. Calls of active or inactive are those of the source.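 The calls were made as follows: active = signal loss with fitted half-maximal concentration at or below twice the top valid tested dose in every test run; inconclusive = runs disagree, flat 30 to 70% signal loss, or poor fit; inactive = all runs flat, opposite direction, or potency beyond limit.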

This test can be described thus: HEK293T cytotoxicity, dose response, cytotoxicity control for miR-122 modulator project, cell-based, inhibitor set, cherry-pick, set 2 (AID 720697).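 Also: 0% = median of neutral control wells and -100% = MG132 positive control wells.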 Particulars: HEK293T viability, CellTiter-Glo luminescence, 48 h; series mostly up to 26 µM. In general terms: ATP-based viability assays read luminescence as a measure of living cells.
As for `O=C(COc1ccccc1F)N1CCc2ccccc2C1`, the outcome was inactive.
With `CCN(C[C@@H]1N[C@@H](CO)[C@H]1c1ccc(-c2cccc(F)c2)cc1)C(=O)CN(C)C`, the outcome was inactive.
For the molecule `CCCN(C[C@@H]1N[C@@H](CO)[C@H]1c1ccc(-c2cccnc2)cc1)C(C)=O`, the molecule was classed as inactive.
On the same count and under the same terms, next, `CCCCC(=O)OCC(=O)c1[nH]c(C)c(C(=O)OCC)c1C`: “inactive”; `Cc1noc(C)c1NC(=O)Nc1ccc2c(c1)C(=O)N(C)[C@@H]1CC[C@H](CC(=O)N[C@H]3CCN(Cc4ccccc4)C3)O[C@H]1CO2`: “inactive”; `CC(C)CC#Cc1ccc2c(c1)O[C@H](CN(C)C(=O)c1cnccn1)[C@H](C)CN([C@@H](C)CO)S2(=O)=O`: “inactive”.
On to `C/C=C/c1ccc([C@H]2[C@H](CO)N[C@H]2CN(C)S(=O)(=O)c2ccccc2)cc1`, for which the outcome was inactive.
Consider `COCC(=O)N(C[C@H]1[C@H](c2ccccc2)[C@@H](CO)N1C(=O)NC(C)C)C(C)C`, for which the molecule was called inactive.
`C/C=C/c1ccc([C@@H]2[C@@H](CO)N[C@@H]2CN(C(=O)C2CCCC2)C(C)C)cc1`: the outcome was inactive.
As for `CNC(=O)C[C@H]1CC[C@@H]2[C@H](COc3ccc(NC(=O)Nc4cccc(F)c4)cc3C(=O)N2C)O1`, the result was inactive.
For the molecule `COc1ccc(-c2ccc(C#N)c(OC(=O)c3c(Cl)cccc3Cl)n2)cc1`, the activity change, negative = cytotoxicity was -5.32% [at 6 µM].
For the molecule `COCC(=O)N(C[C@H]1[C@H](c2ccccc2)[C@H](CO)N1C(=O)NC(C)C)C(C)C`, the outcome was inactive.
As for `COc1cccc(C(=O)Nc2ccc3c(c2)C(=O)N(C)[C@@H]2CC[C@@H](CC(=O)NCc4ccc(F)cc4)O[C@@H]2CO3)c1`, the molecule was called inactive.
Same read-out and setting: for `Cc1cccc(NC(=O)Nc2ccc3c(c2)C(=O)N(C)[C@@H]2CC[C@@H](CC(=O)NCc4ccccc4Cl)O[C@H]2CO3)c1` the value was “inactive”; for `CN[C@H]1C[C@H]2c3[nH]c4ccc(-c5ccc(OC)cc5)cc4c3CCN2C(=O)[C@H]1[C@H](C)O`, “inactive”; for `COc1ccc(S(=O)(=O)N(C)C[C@@H]2Oc3cc(-c4cccc(F)c4)ccc3S(=O)(=O)N([C@@H](C)CO)C[C@H]2C)cc1`, “inactive”.
`CC(=O)N=c1scc(-c2ccccc2)n1-c1cccc(O)c1`: the result was inactive.
Same read-out and setting: for `O=C(Nc1ccccc1F)N1[C@H](CO)[C@@H]2c3ccccc3NC[C@@H]21` the value was “inactive”.
For `CN1C(=O)c2cc(NC(=O)c3cccc(F)c3)ccc2OC[C@@H]2O[C@@H](CC(=O)Nc3ccccc3)CC[C@@H]21`, the result was inactive.
For the molecule `CO[C@H]1CN(C)C(=O)c2cc(NC(C)=O)ccc2OC[C@@H](C)N(C(=O)c2ccccn2)C[C@H]1C`, the molecule was classed as inactive.
On to `CCN(C[C@@H]1[C@@H](c2ccccc2)[C@@H](CO)N1S(C)(=O)=O)C(=O)C1CC1`, for which the molecule was called inactive.
Take `CN1CCN(C(=O)C[C@H]2CC[C@@H]3[C@H](COc4ccc(NC(=O)c5cccs5)cc4C(=O)N3C)O2)CC1`: the molecule was called inactive.
Regarding `CC(C)(C)c1ccc(S(=O)(=O)NCCc2ccncc2)cc1`, the molecule was called inactive.
Regarding `C[C@@H]1CN([C@H](C)CO)S(=O)(=O)c2ccc(C3=CCCCC3)cc2O[C@@H]1CN(C)C(=O)Nc1ccc2c(c1)OCO2`, the outcome was inactive.
Turning to `CN1C(=O)c2cc(NC(=O)c3ccccc3F)ccc2OC[C@H]2O[C@H](CC(=O)NCc3ccc4c(c3)OCO4)CC[C@@H]21`, the call was inactive.
Regarding `COc1ccc(CCNC(=O)c2c(C)cc(=O)oc2C)cc1OC`, the outcome was inactive.
The same measure, in the same setting: next, `Cc1cc(C(C)(C)C)cc(S(=O)(=O)NCCc2ccncc2)c1C`: “inactive”.
Regarding `N#Cc1ccc(C(=O)Nc2ccc(N3CCN(C(=O)c4ccco4)CC3)cc2)c(F)c1`, the activity change, negative = cytotoxicity was -30.3% [at 6 µM].
As to `CCCC(=O)Nc1ccc2c(c1)C(=O)N(C)[C@@H]1CC[C@H](CC(=O)NCCOC)O[C@H]1CO2`, the result was inactive.
As to `CN(C[C@H]1N[C@@H](CO)[C@@H]1c1ccc(C2=CCCC2)cc1)C(=O)c1ccc(F)cc1`, the result was inactive.
In the case of `Cc1nn(C)cc1NC(=O)C[C@@H]1CC[C@@H]2[C@H](COc3ccc(NC(=O)Nc4cccc(Cl)c4)cc3C(=O)N2C)O1`, the call was inactive.
Consider `C[C@@H]1CN([C@H](C)CO)C(=O)c2cc(-c3cccc(C#N)c3)cnc2O[C@H]1CN(C)C(=O)C1CCC1`, for which the call was inactive.
As for `OCc1ccc(-c2nn(Cc3ccccc3)c3ccccc23)o1`, the molecule was classed as inactive.
Take `COC(=O)C[C@H]1CC[C@H]2[C@H](COc3ccc(NS(=O)(=O)c4ccc(F)cc4)cc3C(=O)N2C)O1`: the call was inactive.
On the same count and under the same terms, for `O=C(CNCCC1=CCCCC1)Nc1ccccc1N1CCCCCC1` the value was “inactive”.
